Measured values from PubChem BioAssay AID686978 (National Center for Advancing Translational Sciences (NCATS), 2013).
Screen size: about 420,000 compounds; about 64,000 (15%) were called active. Not shown: some 27% with an inconclusive outcome. Calls come from the whole dose curve; as a rule, active = well fitted inhibition curve with a large enough effect; inconclusive = small, poorly fitted or top-dose-only effect; inactive = flat fitted curve, though single readings scatter. Not all results are given here. A call without a number means that no potency is given here.

test: qHTS for Inhibitors of human tyrosyl-DNA phosphodiesterase 1 (TDP1): qHTS in cells in absence of CPT; conditions: DT40 Tdp1-/- hTDP1 cells, no CPT, ATP luminescence, 48 h; activity change, negative = growth inhibition: at 46.2 µM (top of the series); note: nearly all actives have a fitted effect of over 55% in size
Outline: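 Seeded 400 DT40-hTDP1 cells/well (vehicle DMSO, no 20 nM CPT); pinned compounds; ≥48 hr at 37 °C; CellTiter-Glo luminescence as viability measure.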
Potency is the fitted concentration of half-maximal effect.

| Structure (SMILES) | Potency |
| --- | --- |
| CCOC(=O)N1CCN(C(=O)c2cnc3n(c2=O)CCS3)CC1 | inactive |
| CCOc1ccc(-c2nonc2NC(=O)c2oc3ccc(CC)cc3c2C)cc1 | 20.6 µM (active) |
| CCc1ccc(NC(=O)N2CCc3ccccc3C2)cc1 | inactive |
| NC(=O)c1ncn([C@@H]2O[C@H](CNCc3cnc(N4CCOCC4)s3)[C@@H](O)[C@H]2O)n1 | inactive |
| CCCCOc1ccc(NC(=O)c2cc3c(n(-c4ccc(Cl)cc4)c2=O)CCCC3=O)cc1 | inactive |
| NNC(=O)CSc1nnc(-c2ccccc2)n1-c1ccccc1 | inactive |
| CCSc1ncc(Cl)c(C(=O)Nc2cc(C)ccc2C)n1 | inactive |
| O=C(CS(=O)(=O)c1ccccc1)Nc1ccc(S(=O)(=O)Nc2ccccn2)cc1 | inactive |
| O=C(O)c1ccc(/C=C2\SC(=S)N(NC(=O)c3ccc(Br)cc3)C2=O)cc1 | inactive |
| Cc1ccc(CNC(=O)CCS(=O)(=O)c2ccc3c(c2)CC(C)N3C(=O)C2CC2)o1 (configuration not stated) | 25.9 µM (active) |
| O=C(Nc1cccnc1)c1ccc(Cl)c([N+](=O)[O-])c1 | inactive |
| CCSC1=NCCN1S(=O)(=O)c1ccc(F)cc1 | inactive |
| CCc1ccccc1N(C)C(=O)C1CCCN(c2ncnc3onc(-c4ccc(F)cc4)c23)C1 (configuration not stated) | 11.6 µM (active) |
| O=[N+]([O-])/C(N=Nc1ccccc1)=N\Nc1ccccc1 | inactive |
| Nc1c(C(=O)Nc2ccc3c(c2)OCCO3)nnn1Cc1ccccc1 | inactive |
| Cc1nnc(N/N=C/C2CC=CCC2)[nH]c1=O (configuration not stated) | inactive |
| CCc1cc2c(NC(Cc3ccccc3)C(=O)O)ncnc2s1 (configuration not stated) | inactive |
| Cn1nccc1C(=O)NC1CCCc2c1cnn2-c1ccc(F)cc1F (configuration not stated) | 1.64 µM (active) |
| O=C(Cc1ccc(F)cc1)NC1CCCC1 | inactive |
| O=C(NCC(=O)N1CCN(c2ccccc2F)CC1)c1cccs1 | inactive |
| CCCC1C(=O)N2C(N(C)C)=Nc3ccc(C)cc3N2C1=O (configuration not stated) | inactive |
| Cc1ccc(N2CCN(c3ccc(C)cc3)C2c2ccccn2)cc1 | inactive |
| Cc1cccc(C)c1-n1nnnc1C1(C)CCC(=O)N1CCOc1ccccc1 (configuration not stated) | inactive |

| Structure (SMILES) | Potency |
| --- | --- |
| CC1CC(c2ccccc2)n2nc(NC(=O)c3cccs3)nc2N1 (configuration not stated) | inactive |
| CCN1C(=O)[C@@H]2[C@@H](c3ccc(-c4ccccc4)cc3)N3CCCC[C@@]3(C(=O)OC)[C@@H]2C1=O | 16.4 µM (active) |
| Cc1ccc2cccc(O)c2[n+]1[O-] | inactive |
| COC(CCN(C)C)(c1ccccc1)c1ccccc1 | inactive |
| Cc1ccc(C)c(N2CCN(C(c3ccccc3)c3nnc(-c4ccccc4)o3)CC2)c1 (configuration not stated) | 23.1 µM (active) |
| CC(C)C1C(=O)N(Cc2cn(CCC3OCCO3)nn2)CCS(=O)(=O)N1Cc1ccc(-c2ccccc2C(F)(F)F)cc1 (configuration not stated) | 25.9 µM (active) |
| Cc1ccn(-c2cccc(-n3ccc(C)n3)n2)n1 | inactive |
| O=C(O)C(O)[C@@](O)(Cc1ccc(O)cc1)C(=O)O (some centres not stated) | inactive |
| CCCn1c(=O)c2ccccc2n2c(SCC(=O)/C(C#N)=C(\C)N)nnc12 | inactive |
| CCN(CC)c1ccc(C(=O)N/N=C/c2ccc(N3CCOCC3)cc2)cc1 | inactive |
| O=C(NC(C(=O)NCCN1CCOCC1)C12CC3CC(CC(C3)C1)C2)C1CCCCC1 (configuration not stated) | inactive |
| COc1ccc(-n2c(SCC(=O)Nc3ccc(Cl)c(C)c3)nc3n[nH]c(C)c3c2=N)cc1 | 9.2 µM (active) |
| O=C(O)CN(Cc1ccco1)S(=O)(=O)c1ccccc1 | inactive |
| OC(CNC1CCCC1)COc1ccc(F)cc1 (configuration not stated) | inactive |
| CSc1ccc(Cl)c(C(=O)OCC(=O)N2CCNC2=O)c1 | inactive |
| O=[N+]([O-])c1cccc(/C=N/Nc2ncc(Br)cn2)c1 | inactive |
| CCc1nc(N2CCN(C(C)=O)CC2)c2c3c(sc2n1)CCCC3 | inactive |
| COc1cc(C)c(Cl)cc1S(=O)(=O)n1ccnc1 | inactive |
| O=C(CSc1nnnn1C1CCCC1)N1CCCCC1 | inactive |
| O=C(/C=C/c1ccc(Cl)cc1)Nc1ccc(S(=O)(=O)Nc2ncccn2)cc1 | inactive |
| Cc1ccc(C)c(Cn2c(CCCNC(=O)C3CCCCC3)nc3ccccc32)c1 | 16.4 µM (active) |
| COc1cccc(C(=O)n2ccc(-c3cccs3)n2)c1 | inactive |
| COC(=O)c1sccc1N/N=C(\C)c1ccc(F)c(Cl)c1 | inactive |

| Structure (SMILES) | Potency |
| --- | --- |
| COc1nc(NC2CCCCC2)nc(N2CCCCCC2)n1 | 12.6 µM (active) |
| COc1ccc(Cn2ccc3nc(C)c(C(=O)Nc4ccc(C)c(F)c4)cc3c2=O)cc1 | inactive |
| COC1=C/C(=C/c2c(N)n3nc(CC(=O)N4CCOCC4)sc3nc2=O)C=CC1=O | inactive |
| CSc1n[nH]c(=S)n1N | inactive |
| CC(Sc1nnc(C2CC2)n1C1CC1)C(=O)Nc1ccc(C(N)=O)cc1 (configuration not stated) | inactive |
| COc1cccc2c1C(=O)c1c(O)c3c(c(O)c1C2=O)CC(O)(C(C)=NNC(=O)c1ccc(Cl)c(Cl)c1)CC3OC1CC(N)C(O)C(C)O1 (configuration not stated) | 0.164 µM (active) |
| CC(=O)Nc1cccc(-c2ccnc3c2CC(C)(C(=O)NCc2ccccc2)O3)c1 (configuration not stated) | 0.92 µM (active) |
| COC(=O)[C@@H]1CCCN1C(=O)c1cc(COc2cccc3cccnc23)on1 | inactive |
| CCCCN(C(=O)c1ccc(S(=O)(=O)N2CCOCC2)cc1)C1CCS(=O)(=O)C1 (configuration not stated) | inactive |
| Cc1cccc(NC(=O)c2cc(N3C(=O)CCC3=O)ccc2Cl)n1 | inactive |
| COc1ccc(CC(=O)Nc2c(C(N)=O)oc3ccccc23)cc1 | inactive |
| C=CCc1ccccc1OCC(O)CN1CCN(CCO)CC1 (configuration not stated) | inactive |
| Cc1cccc(N2CC(C(=O)Nc3ccccc3N3CCCC3)CC2=O)c1C (configuration not stated) | inactive |
| Brc1ccc(-c2nnc(-c3ccccc3)o2)o1 | inactive |
| CC(Cc1cccs1)NC(=O)c1cccc(Cl)c1 (configuration not stated) | inactive |
| O=C(O)c1cscn1 | inactive |
| CCOC(=O)c1cc2c(=O)n3ccccc3nc2n(CC2CCCO2)c1=NC(=O)c1ccc(C(C)(C)C)cc1 (configuration not stated) | inactive |
| Cc1ccc(NC(=O)CS(=O)CC(=O)N(c2ccccc2)C(C)C(=O)NC2CCCC2)cc1 (configuration not stated) | inactive |
| Cc1cc(C)c(/C=C2\C(=O)Nc3ccccc32)[nH]1 | inactive |
| COc1cccc(CNC(=O)CN2C(=O)NC(Cc3ccccc3)(c3ccccc3)C2=O)c1 (configuration not stated) | inactive |
| CCOC(=O)CSc1nnc(NC(=O)C2CC(=O)N(c3ccc(F)cc3)C2)s1 (configuration not stated) | inactive |
